From PubChem BioAssay AID686979 (National Center for Advancing Translational Sciences (NCATS), 2013) come the findings set out here.

The structures appear in SMILES notation. The whole screen tested about 420,000 compounds, of which about 50,000 (12%) were called active. A call without a number means that no potency is given here. Another 26% or so got no clear call; they are omitted. The sample holds actives, similar compounds and a random draw of the others, so the mix is not that of the screen. A number with no mark means an inactive call. Calls follow the shape of the dose curve; as a rule, active = well fitted inhibition curve with a large enough effect; inconclusive = small, poorly fitted or top-dose-only effect; inactive = flat fitted curve, though single readings scatter.
Potency is read from the fitted curve at half-maximal effect.

The nature of this assay: qHTS for Inhibitors of human tyrosyl-DNA phosphodiesterase 1 (TDP1): qHTS in cells in presence of CPT. Also: nearly all actives have a fitted effect of over 55% in size. The conditions noted are these: chicken DT40 Tdp1-/-;hTDP1 cells + 20 nM CPT, ATP luminescence, 48 h; series mostly up to 46.2 µM. Put shortly: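 Chicken DT40 Tdp1-/- cells stably complemented with human TDP1 were seeded at 400 cells/well in medium containing 20 nM camptothecin, exposed to pin-transferred compounds, and grown at 37 °C for at least 48 hr. Viability was read as ATP luminescence.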
On to `CC1CCN(C(=O)C2CCN(S(=O)(=O)N3CCC4(CC3)OCCO4)CC2)CC1`, for which the Potency entry is “inactive”.
In the case of `C=CCn1c(SCC(=O)CC(=O)OCC)nc2cc(C(=O)N3CCC(C(N)=O)CC3)ccc2c1=O`, the Potency entry is “inactive”.
Consider `COCCn1c(SCC(=O)Nc2ccc(F)cc2F)nc2c(c1=O)SCC2`, for which the Potency entry was “inactive”.
On to `COc1cccc(CNC(=O)c2nnn(CC(=O)Nc3cc(C)ccc3C)c2N)c1`, for which the Potency entry is “inactive”.
Still for that read-out and setting: to `COCCN(C(=O)CCC(=O)Nc1nccs1)C(C(=O)NC(C)(C)C)c1ccc(Cl)cc1` (configuration not stated) belongs “inactive”.
As for `O=C(NCc1cccnc1)c1cccnc1Sc1ccc(Cl)cc1`, the Potency result was “inactive”.
Regarding `O=C1NC(c2ccccc2)Cc2ccncc21` (configuration not stated), the Potency result was “inactive”.
As for `COC[C@@H]1NS(=O)(=O)c2ccc(Br)cc2O[C@H]1c1ccccc1`, the Potency entry was “inactive”.
Still for that read-out and setting: next, `CSc1ccc(Cl)c(C(=O)OCC(=O)N2CCNC2=O)c1`: “inactive”.
In the case of `COCCN1C(=O)N[C@@H](c2ccccc2)C(C(=O)OC)=C1C`, the Potency entry is “inactive”.
As for `CCCC(O)(c1ccc(OC)cc1)C(CN(C)C)c1ccccc1` (configuration not stated), the Potency entry is “inactive”.
Still for that read-out and setting: to `COCCN1C(=O)N[C@@H](CCc2ccccc2)[C@H](C(C)=O)[C@H]1C` belongs “inactive”.
On to `COC(=O)c1c(OCc2ccc(F)cc2)cc(=O)n2c1CCN(Cc1ccc3cccnc3c1)CC2`, for which the activity change, negative = growth inhibition was 8.77% [at 9.04 µM].
As to `CC1=C(C(=O)OC2CCCCC2)C(c2cccnc2)n2ncnc2N1` (configuration not stated), the Potency was 14.6 µM (active).
As for `CC(C)Oc1cc(F)ccc1-c1cc(C(=O)Nc2cccc(Cl)c2)[nH]n1`, the Potency is 18.4 µM (active).
`Nc1ccc2c(c1)C(=Cc1cccnc1)c1ccccc1-2`: the Potency result is “inactive”.
Take `CCC(=O)OCc1c(C(F)(F)F)nn(C)c1Oc1cccc(C(F)(F)F)c1`: the Potency result is “inactive”.
As for `CN1C[C@@H](CO)O[C@@H](n2cnc3c(N4CCN(CCO)CC4)ncnc32)C1`, the Potency result is “inactive”.
On to `Cc1ccc(S(=O)(=O)N2CCN(C(=O)Cc3sc(C)nc3-c3ccc(F)cc3)CC2)c(C)c1`, for which the Potency was 18.4 µM (active).
In the case of `COc1ccc(CCNC(=O)CN(C)S(=O)(=O)c2ccc3nc(C)sc3c2)cc1OC`, the Potency result is “inactive”.
Turning to `C=CCOc1ccc(/C=C/C(=O)OCC(=O)NC(C)c2ccc(F)cc2)cc1` (configuration not stated), the Potency entry is “inactive”.
Still for that read-out and setting: to `COC(=O)c1ccc(C2CC(=O)Nc3cc(OC)c(OC)cc32)cc1` (configuration not stated) belongs “inactive”; to `CCO[C@H]1OC(C(=O)N2CCOCC2)=C[C@@H](c2ccc3c(c2)OCO3)[C@@H]1CCCO`, “inactive”; to `COCc1c(C(=O)OCC(=O)Nc2ccc(OC(F)F)cc2)oc2ccccc12`, “inactive”.
As for `CN1CCN(C(=O)c2ccc(NC(=O)c3ccc(Br)o3)cc2)CC1`, the Potency result is “inactive”.
In the case of `O=C(c1cccnc1NCc1ccccc1)N1CCOCC1`, the Potency entry is “inactive”.
With `FC(F)(F)c1ccnc(Oc2ccc(C3=NCCS3)cc2)c1`, the Potency result is “inactive”.
In the case of `CCOC(=O)CSc1nnc(-c2cccc(Br)c2)o1`, the Potency entry was “inactive”.
In the case of `O=C(O)C(CCc1ccccn1)c1ccccc1` (configuration not stated), the Potency result is “inactive”.
On the same count and under the same terms, next, `COc1ccccc1N1CCN(/N=C/c2ccc(O)cc2O)CC1`: “inactive”; `CCOc1cc(NC(=O)c2ccccc2C(=O)O)c(OCC)cc1NC(=O)c1ccccc1F`: “inactive”; `COc1ccc(NC(=O)C2(C)Cc3c(-c4cccc(NC(C)=O)c4)ccnc3O2)cc1` (configuration not stated): 1.64 µM (active).
Take `CCOc1ccccc1NC(=O)CCS(=O)(=O)c1cccc2nsnc12`: the Potency entry is “inactive”.
As to `NS(=O)(=O)c1ccc(CCNC(=O)CCCCCn2c(=O)[nH]c3ccccc3c2=O)cc1`, the Potency entry was “inactive”.
Same read-out and setting: next, `Cc1ccccc1CNC(=O)CCC(=O)N1Cc2ccccc2Oc2ncccc21`: “inactive”; `CCc1cccc(C)c1NS(=O)(=O)c1c(C)nc2sccn2c1=O`: “inactive”; `COc1cccc(/C=C2\SC(=S)N(CCCC(=O)N3CCOCC3)C2=O)c1`: 18.4 µM (active).
`O=C(COC(=O)CCc1ccc(S(=O)(=O)N2CCOCC2)cc1)Nc1cccc(Cl)c1`: the Potency entry is “inactive”.
For `Cc1cnc(C(=O)N2CCCC(N3CCN(c4ccccc4F)CC3)C2)cn1` (configuration not stated), the Potency result was “inactive”.
In the case of `CCOc1cc(C(C(=O)NCC2CCCO2)N(C(=O)Cn2nnc3ccccc32)c2cccc(OC)c2)ccc1O` (configuration not stated), the Potency result was “inactive”.
For `O=C(CC(c1cccs1)N1Cc2ccccc2C1=O)Nc1ccc(F)cc1F` (configuration not stated), the Potency was 20.6 µM (active).
On the same count and under the same terms, to `CCOc1ccc(NC(=S)N2CCCCCC2)cc1` belongs “inactive”.
On the same count and under the same terms, next, `O=C(CSc1nnc(CNC(=O)c2ccccc2)n1-c1ccc(F)cc1)Nc1ccccc1F`: “inactive”; `O=S(=O)([N-]c1nc2ccccc2nc1-[n+]1ccc(Cc2ccccc2)cc1)c1ccc(Br)s1`: 14.6 µM (active); `CCN(CC)c1ccc2cc(C(N)=O)/c(=N\NC(=O)c3ccncc3)oc2c1`: 16.4 µM (active).
As for `Cc1ccc(NC(=S)NC(NC(=O)Cc2cccc3ccccc23)C(Cl)(Cl)Cl)cc1` (configuration not stated), the Potency result is “inactive”.
The same measure, in the same setting: next, `CCOc1ccc(N(C)S(=O)(=O)c2cc(-c3cnc(C)o3)ccc2OC)cc1`: 25.9 µM (active); `CCc1ccc(CNCc2c(C(=O)O)n(Cc3ccc(F)cc3Cl)c3cc(OC)ccc23)cc1`: 11.6 µM (active); `O=C(Nc1nnc(S(=O)(=O)N2CCOCC2)s1)c1cccc(Br)c1`: “inactive”.
For `Cc1ccc(/C=N/NC(=O)Cn2nc(C)c(Br)c2C)o1`, the Potency result is “inactive”.
Regarding `COc1cccc2sc(NNC(=O)c3nc4ccccc4s3)nc12`, the Potency is 5.17 µM (active).
In the case of `COc1cc(C(=O)OCc2cc(=O)n3ccsc3n2)ccc1OC(C)C`, the Potency was 23.1 µM (active).
For the compound `Cc1ccc(OCC(=O)Nc2ccc(OCc3cc(=O)n4c(C)csc4n3)cc2)cc1C`, the Potency entry was “inactive”.
As to `O=C(c1ccc2c(c1)C(=O)N(Cc1ccncc1)C2=O)N1CCN(S(=O)(=O)c2ccc(OC(F)(F)F)cc2)CC1`, the Potency entry was “inactive”.
`CC(C)[C@@H](C(=O)O)N(Cc1cccc(CN([C@H](C(=O)O)C(C)C)S(C)(=O)=O)c1)S(C)(=O)=O`: the Potency result was “inactive”.
As to `CSc1ncccc1C(=O)OCc1ccc(Br)cc1`, the Potency entry was “inactive”.
The same measure, in the same setting: to `Cc1cc(-c2ccc(S(=O)(=O)N3CCN(c4cccc(C(F)(F)F)c4)CC3)s2)on1` belongs “inactive”; to `COc1ccc(/C(C)=N/N2CCOCC2)c(O)c1`, “inactive”.
Still for that read-out and setting: next, `Cc1cccc(C)c1Nc1c(-c2ccccc2O)nc2ncccn12`: 20.6 µM (active); `Cc1ccc(NC(=O)CSc2nnc(CNC(=O)c3ccccc3F)o2)cc1Cl`: “inactive”.
Turning to `Nc1c(C(=O)OCC(=O)Nc2ccc(OC(F)F)cc2)[nH]c(=O)[nH]c1=O`, the Potency result is “inactive”.
With `CC1CCN(S(=O)(=O)c2nnc(NC(=O)COc3ccccc3F)s2)CC1`, the Potency entry is “inactive”.
